Screening data as filed in PubChem.
Sampled rows, rich in hits. Any-hit rate of the full collection: about 15%.
ELG1 DNA repair: blocks ELG1-dependent DNA repair in HEK293T cells; HEK293T ELG1-luciferase reporter, luminescence, 16 h; DNA damage induced by 5-fluorouridine; 330,000 compounds, 2.3% hits; Potency, µM (top dose mostly 46.1 µM), for the others: top-dose activity change, negative = inhibition, usual class: inhibitors; note: nearly all actives have a fitted effect of over 55% in size
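Step one: seed 2,000 cells per well. Step two: pin-transfer compound or DMSO alongside 5-fluorouridine. Step three: incubate 16 hr, 37 °C, 5% CO2. Step four: add ONE-Glo, wait 30 min, read luminescence.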
ALOX12 inh: inhibitors of human 12S-lipoxygenase ALOX12 | purified 12hLO, xylenol orange hydroperoxide absorbance | Potency, µM (top dose mostly 108 µM), for inactives: top-dose activity change, negative = inhibition, usual class: inhibitors | 580,000 compounds, 1.1% hits | AID 1671190
Target sequence (P18054 whole entry, looked up): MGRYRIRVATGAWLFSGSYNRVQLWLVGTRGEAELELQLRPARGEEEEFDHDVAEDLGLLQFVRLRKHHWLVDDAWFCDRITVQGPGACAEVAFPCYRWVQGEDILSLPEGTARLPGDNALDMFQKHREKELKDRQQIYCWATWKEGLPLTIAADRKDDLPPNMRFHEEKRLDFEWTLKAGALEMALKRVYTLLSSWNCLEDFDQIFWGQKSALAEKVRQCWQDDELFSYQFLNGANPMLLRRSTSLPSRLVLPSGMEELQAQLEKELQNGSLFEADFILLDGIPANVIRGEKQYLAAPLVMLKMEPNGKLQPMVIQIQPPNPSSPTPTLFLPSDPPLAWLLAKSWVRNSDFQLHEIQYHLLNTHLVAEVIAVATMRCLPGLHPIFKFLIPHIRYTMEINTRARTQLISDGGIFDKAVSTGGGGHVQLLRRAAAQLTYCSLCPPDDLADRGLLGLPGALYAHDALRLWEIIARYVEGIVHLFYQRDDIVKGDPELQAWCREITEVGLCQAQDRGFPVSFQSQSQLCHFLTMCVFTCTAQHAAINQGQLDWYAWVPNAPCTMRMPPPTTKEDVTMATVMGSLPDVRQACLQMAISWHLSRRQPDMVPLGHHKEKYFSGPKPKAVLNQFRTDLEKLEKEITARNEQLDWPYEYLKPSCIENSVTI
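Purified human 12hLO at 150 nM in 25 mM Hepes, 0.01% Triton X-100, pH 7.0, preincubated 15 min at room temperature with compound. Reaction started with 40 uM arachidonic acid, 30 min at room temperature. Hydroperoxide measured by Fe-xylenol orange, 573/405 nm absorbance ratio.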
RORg inh: ROR gamma (mouse) transcription inhibition. Drosophila S2 Gal4-RORgamma UAS-luciferase reporter, 20 h. AID 2551. P51450. 310,000 compounds, 5.4% hits. Potency, µM (titrated, usually from 53.6 µM), inactives show top-dose activity change, negative = inhibition, actives largely listed as inhibitors; note: nearly all actives have a fitted effect of over 60% in size
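Luciferase reporter read in Schneider cells carrying Gal4-RORγ (mouse) and UAS-Photinus luciferase; cells given compound 1 h before 700 uM copper sulfate induction, then incubated 20 h at ambient temperature.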
VP16 counter: Gal4-VP16 reporter inhibition counter-screen; 310,000 compounds, 3.5% hits; Potency, µM (series often up to 53.6 µM), inactives show at the highest dose activity, negative = inhibition, actives largely listed as inhibitors; Drosophila S2 Gal4-VP16 UAS-luciferase, luminescence, 20 h;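 note: Gal4-VP16 expression switched on by copper sulfate through the metallothionein promoter; nearly all actives have a fitted effect of over 50% in size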
TDP1 cell noCPT: qHTS for Inhibitors of human tyrosyl-DNA phosphodiesterase 1 (TDP1): qHTS in cells in absence of CPT | DT40 Tdp1-/- hTDP1 cells, no CPT, ATP luminescence, 48 h | Potency, µM (top dose mostly 46.2 µM), for the others: at the top dose activity change, negative = growth inhibition, most hits filed as inhibitors | 420,000 compounds, 15% hits; note: nearly all actives have a fitted effect of over 55% in size
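No-CPT arm: Tdp1-/-;hTDP1 DT40 cells (400/well) plus compounds, incubated ≥48 hr at 37 °C. Readout CellTiter-Glo luminescence.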
TDP1 cell CPT: growth inhibition of DT40 Tdp1-/-;hTDP1 cells with camptothecin (screen for TDP1 inhibitors); chicken DT40 Tdp1-/-;hTDP1 cells + 20 nM CPT, ATP luminescence, 48 h; Potency, µM (doses to about 46.2 µM), without a hit: top-dose activity change, negative = growth inhibition, most hits filed as inhibitors; 420,000 compounds, 12% hits; note: nearly all actives have a fitted effect of over 55% in size
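Chicken DT40 Tdp1-/- cells complemented with human TDP1, 400 cells/well, exposed to compounds plus 20 nM camptothecin for at least 48 h at 37 C; viability read as ATP content by CellTiter-Glo luminescence.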
An asterisk follows results filed as active; [ ] = remark or other dose. Calls come from the whole dose curve; as a rule, active = well fitted curve in the direction sought with a large enough effect; inconclusive = small, poorly fitted or top-dose-only effect, or another doubt; inactive = no such curve, though single readings can be large; an effect the other way counts as inactive or inconclusive. % is set by controls: 0 for no effect and ±100 for the full control effect; potency is the fitted concentration of half-maximal effect.

Screening COc1ccc(C#Cc2ccc3c(=O)c4ccccc4n(C)c3c2)cc1 returned ELG1 DNA repair 12%, RORg inh 18%, VP16 counter 6%, TDP1 cell noCPT 18µM* and TDP1 cell CPT inconclusive.
O=C1/C(=C\c2ccco2)CCC/C1=C\c1ccco1 was read as ELG1 DNA repair inconclusive, ALOX12 inh 25µM*, RORg inh -20%[10 µM], VP16 counter -92%, TDP1 cell noCPT inconclusive and TDP1 cell CPT 16µM*.
`NC1=NN=C(c2ccc3c(c2)OCCO3)CS1` gave ELG1 DNA repair inconclusive, ALOX12 inh 0%, RORg inh 10µM*, VP16 counter 10µM*, TDP1 cell noCPT -23% and TDP1 cell CPT 4%.
For O=C(c1cccs1)N(CCN1CCCCC1)CC1CCCN(C2CCCC2)C1 (configuration not stated) the results were ELG1 DNA repair inconclusive, ALOX12 inh -1%, RORg inh 35%, VP16 counter -2%, TDP1 cell noCPT -4% and TDP1 cell CPT inconclusive.
`O=C(O)c1cccc(COc2ccccc2Cl)c1` gave ELG1 DNA repair inconclusive, ALOX12 inh -7%, RORg inh 24%, VP16 counter 1.1µM*, TDP1 cell noCPT -17% and TDP1 cell CPT -27%.
CC1=C(C(=O)OC(C)(C)C)C(c2ccc(Cl)cc2)C(C#N)=C(N)O1 (configuration not stated) was read as ALOX12 inh -43%.
`Cc1ccccc1Cn1cc(-c2ccncc2)cc1C(=O)N1CCCC(C)C1` (configuration not stated) gave ALOX12 inh 41%.
CCSc1ccccc1C(=O)Nc1ccc(CC)cc1 was read as ALOX12 inh -54%.
For O=C(N/N=C/c1ccccc1Br)c1cccc(S(=O)(=O)N2CCOCC2)c1 the results were ELG1 DNA repair inconclusive, ALOX12 inh 8%, TDP1 cell noCPT -3% and TDP1 cell CPT -4%.
CC1CCC(NC(=O)CCc2cn(Cc3ccccc3Cl)c3ccccc23)CC1 (configuration not stated) was read as ALOX12 inh -28%, TDP1 cell noCPT inconclusive and TDP1 cell CPT inconclusive.
For COc1cc(/C=N/NC(=O)c2cccs2)ccc1OCc1ccccc1 the results were ELG1 DNA repair -1%, ALOX12 inh -10%, RORg inh inconclusive, VP16 counter -8%, TDP1 cell noCPT -3% and TDP1 cell CPT 2%.
For COc1cc([N+](=O)[O-])ccc1NC(=O)CSc1nncn1-c1cccnc1 the results were ELG1 DNA repair inconclusive, ALOX12 inh 2%, RORg inh 10%, VP16 counter -2%, TDP1 cell noCPT 0.52µM* and TDP1 cell CPT inconclusive.
Screening O=C1C=C(O)c2cccc3cccc1c23 returned ELG1 DNA repair -27%, ALOX12 inh inconclusive, RORg inh -11%, VP16 counter 5%, TDP1 cell noCPT 10% and TDP1 cell CPT 4%.
For Cc1ccc(OCC(O)CNC(C)c2ccccc2)cc1C (configuration not stated) the results were ELG1 DNA repair -1%, ALOX12 inh -15%, RORg inh 5%, VP16 counter -9%, TDP1 cell noCPT -104% and TDP1 cell CPT inconclusive.
For O=C(C1CCN(S(=O)(=O)c2ccccc2)CC1)N1CCCC1c1ccc2c(c1)OCCCO2 (configuration not stated) the results were ALOX12 inh -7%.
COC(=O)c1c(-c2ccc(S(C)(=O)=O)cc2)sc2ccc(OC)cc12 was read as ELG1 DNA repair inconclusive, ALOX12 inh 10%, TDP1 cell noCPT 13µM* and TDP1 cell CPT inconclusive.
Screening Cc1cc(C)cc(NC(=O)Cc2csc(COc3cccc(C)c3)n2)c1 returned ALOX12 inh 50µM*, TDP1 cell noCPT -20% and TDP1 cell CPT -20%.
COc1ccccc1Cn1c(CNS(=O)(=O)c2c(C)cc(C)cc2C)nc2cccnc21 was read as ALOX12 inh -9%, TDP1 cell noCPT 16µM* and TDP1 cell CPT 16µM*.
Cn1ccc(NC(=O)c2ccc3c(c2)NC(C)(COc2ccccc2)CO3)n1 (configuration not stated) was read as ALOX12 inh 14%[176 µM].
CC(C)(CO)NCc1cc(=O)oc2cc3c(cc12)CCC3 was read as ALOX12 inh 27%.
`O=C(NC(=S)Nc1ccc(N2CCCCC2)cc1)c1ccco1` gave ELG1 DNA repair inconclusive, ALOX12 inh -14%, RORg inh 7.1µM*, VP16 counter 20µM*, TDP1 cell noCPT -24% and TDP1 cell CPT -1%.
For O=C(Cn1c2ccccc2c2nc3n(c(=O)c21)CCCS3)Nc1ccccc1 the results were ELG1 DNA repair 5.2µM*, ALOX12 inh -14%, RORg inh 29%, VP16 counter -9%, TDP1 cell noCPT inconclusive and TDP1 cell CPT 13µM*.
O=C(Nc1ccn(CCCN2CCN(Cc3cccc4ccccc34)CC2)c(=O)n1)OCc1ccccc1 was read as ALOX12 inh inconclusive, TDP1 cell noCPT 18µM* and TDP1 cell CPT 16µM*.
Screening Cc1ccc(NC(=O)Cn2cc(C(=O)C3CC3)c3ccccc32)cc1 returned ELG1 DNA repair 13%, ALOX12 inh -1%, RORg inh -13%, VP16 counter 2%, TDP1 cell noCPT 1% and TDP1 cell CPT -8%.
Screening O=c1[nH]c(=O)n(CCc2ccccc2)c2nccc(-c3ccccc3)c12 returned ALOX12 inh 11%.
`Cc1ccc(C(=O)Nc2cccc(C(F)(F)F)c2)cc1NC(=O)c1c[nH]c2cc(C(F)(F)F)ccc2c1=O` gave ELG1 DNA repair inconclusive, ALOX12 inh 2%, TDP1 cell noCPT inconclusive and TDP1 cell CPT 5.2µM*.
For CC(OC(=O)c1cccs1)C(=O)NCc1ccco1 (configuration not stated) the results were ELG1 DNA repair 7%, ALOX12 inh 5%, RORg inh 9%, VP16 counter -5%, TDP1 cell noCPT 4% and TDP1 cell CPT -15%.
`COCCNC(=S)Nc1ccc([N+](=O)[O-])cc1C` gave ELG1 DNA repair -18%, ALOX12 inh inconclusive, RORg inh inconclusive, VP16 counter inconclusive, TDP1 cell noCPT 12% and TDP1 cell CPT -5%.
For CCN(CC)C1=NC(=O)C(CC(=O)Nc2cccc(C(=O)NCCc3ccccc3OC)c2)S1 (configuration not stated) the results were ALOX12 inh 1.1µM*.
For COc1cc(-c2ccc(NC(C)=O)c(OC)c2)ccc1NC(C)=O the results were ELG1 DNA repair 0%, ALOX12 inh 0%, RORg inh -1%, VP16 counter -2%, TDP1 cell noCPT -2% and TDP1 cell CPT -1%.
CCn1c2ccccc2c2cc(/C=N/NC(=O)c3cc(O)cc(O)c3)ccc21 was read as ELG1 DNA repair inconclusive, ALOX12 inh -4%, RORg inh 1%, VP16 counter -10%, TDP1 cell noCPT inconclusive and TDP1 cell CPT -22%.
